# Out of some 69,000 compounds screened, about 8,600 (12%) showed an effect of 50% or more. Shown is part of a subset that was picked to be rich in strong results.
# Test system: Plasmodium berghei
# Assay: Screen against P. berghei liver stage (PbLuc), transformed with Luciferase, at 10uM
# Assay type: functional, HepG2
# Conditions: tested at 10 uM
row,SMILES,INHIBITION [%]
1,CC(C)CC(=O)N1CCN(Cc2cc(-c3ccncc3)nn2C)CC1,-23.8
2,CCC(CC)C(=O)c1c[nH]c(C(=O)N2CCN(c3ccccc3)CC2)c1,-26.8
3,CCn1cc2c(n1)CN(Cc1ccc(C)o1)CC2COCC1CC1 (stereo not drawn),63.7
4,Cc1cc(F)ccc1CN1CCC(O)(CN2CCCCC2)C1 (stereo not drawn),-10.4
5,N[C@H]1CN(C(=O)c2ccc(Cl)cc2F)C[C@@H]1C1CC1,25.7
6,Cc1nnnn1-c1cc(NCc2cccc(C#N)c2)ccc1F,31
7,CC(NCC1CCS(=O)(=O)CC1)c1cccc(OC(F)F)c1 (stereo not drawn),2.97
8,COCCC(=O)N1CCCC2(CCCN2Cc2ccccc2F)C1 (stereo not drawn),19.5
9,COc1ccccc1C(C)N1CCN(S(C)(=O)=O)CC1 (stereo not drawn),51.1
10,NC(=O)CN1CCC(c2cccc(Oc3ccccc3)n2)CC1,-11.4
11,COc1ncc(-c2nccn2-c2ccccc2CN2CCOCC2)cn1,32.3
12,CCc1cc(=O)n(CC(=O)N2CCCCC2)c(-c2cccc(F)c2)n1,44.1
13,COCc1ccccc1CNC(=O)CN1CCCC1c1noc(C)n1 (stereo not drawn),-1.05
14,FC(F)Oc1ccc(CNCc2cc(Br)c3c(c2)OCO3)cc1,80.8
15,COc1ccc(C2(NC(=O)C3CC(=O)N(C)C3)CCCC2)cc1 (stereo not drawn),26
16,CN(Cc1nc(C2CC2)no1)C1CCCN(c2cccnn2)C1 (stereo not drawn),53.5
17,O=C1NC2(CCN(C(=O)c3ccnnc3)CC2)CC1c1ccccc1 (stereo not drawn),-16.9
18,Cc1cccc(N2CCC3(CCCC(=O)N3)CC2)n1,-77.4
19,NC(=O)c1ccc(NC(=O)c2ccncc2Cl)cn1,13.8
20,Cc1nnc(N2CCOC(C)C2)c(C#N)c1C (stereo not drawn),7.4
21,Cn1nc(CN2CCCC2)c2c1CN(C(=O)Nc1cccc(F)c1)CC2,20.1
22,O=C1NCC2(CCCN(C(=O)c3csc(-c4cccs4)n3)C2)O1 (stereo not drawn),22
23,CC(O)CN1CCC(CN(C)CCC(=O)NC2CCCCC2)CC1 (stereo not drawn),19.7
24,CC1CCCN(Cc2c(C3CCOCC3)[nH]c3ncccc23)C1 (stereo not drawn),59.7
25,CN(C)S(=O)(=O)N1C[C@H]2CC[C@@H](C1)N(CCC(=O)NCc1ccco1)C2,66.9
26,COc1ccc(-c2nc(CCNC(=O)NCC3CCOC3)co2)cc1 (stereo not drawn),1.04
27,CC(=O)N1CCCC(c2ccc3sc(N)nc3n2)C1 (stereo not drawn),26.3

row,SMILES,INHIBITION [%]
1,CS(=O)(=O)N1CCC(NC(=O)COc2ccc(Br)cc2Cl)CC1,45.1
2,N#Cc1cccc(NC(=O)CCn2nc(-c3cccs3)oc2=O)c1,38.8
3,Cc1cc(C(=O)N(CC(=O)O)CC(C)C)ccc1F,40.9
4,O=C1Cc2cc(NC(=O)N3CCCN(Cc4cccs4)CC3)ccc2N1,42.7
5,O=C(CNCCn1cccn1)NCC1(c2ccccc2)CCC1,72.8
6,COc1cccc(CN(C)C(=O)c2csc(-c3nnc[nH]3)n2)c1,40.9
7,CCCOCCN1CCN(c2ncnc3[nH]ccc23)CC1,-24
8,Cc1c[nH]c(CN2CCOC(c3ccc(F)cc3)C2)c(C)c1=O (stereo not drawn),-3.96
9,O=C(NC1CC1)C1CCCN(c2cc(-n3cncn3)ncn2)C1 (stereo not drawn),40.4
10,Cc1c[nH]c(CN(C)C(C(=O)O)c2c(F)cccc2OC(C)C)n1 (stereo not drawn),58.2
11,CCNC(=O)[C@@H]1CCCN1[C@@H](C(=O)NC)c1ccccc1,-1.12
12,CCc1cnc(C)nc1NCc1cnc2c(c1)CCC2,46.4
13,CC1CN(C)CCN1C(=O)NCCCn1ccnc1 (stereo not drawn),60.1
14,COc1ccc(CN2C[C@H]3CN(Cc4ccncc4)C(=O)[C@H]3C2)cc1,22.3
15,CCc1nc(C2CCCN2CC(=O)N2CCc3ccccc32)no1 (stereo not drawn),23.5
16,COc1ccc(Cl)cc1C(=O)N1C[C@H](C(C)C)[C@@H](N)C1,-0.55
17,O=C(CCc1cccnc1)N1CCCCC1c1ccn2ccnc2n1 (stereo not drawn),45.6
18,CCS(=O)(=O)N1CCc2c(COCc3ccncc3)cncc2C1,66.6
19,CC(C)CCNC(=O)C1CCCN1C(=O)Nc1cccc(F)c1 (stereo not drawn),-11.4
20,COCC1Cn2nnc(-c3cnn(C)c3)c2CN1Cc1ccco1 (stereo not drawn),11.8
21,c1cc2nccc(CC3CCCN(Cc4c[nH]cn4)CC3)c2cn1 (stereo not drawn),75.3
22,CC(=O)N1N=C(c2cccs2)OC1C(=O)NCc1ccc(C)o1 (stereo not drawn),53
23,O=C(C1CC1)N1CCC2(CC1)CNc1ccc(F)cc12,8.85
24,O=S(=O)(c1cccs1)N1CCN2C[C@H](OCC3CC3)C[C@H]2C1,8.85
25,CCCc1noc(C(C)S(=O)(=O)Cc2nc(C3CC3)no2)n1 (stereo not drawn),22.2
26,CCCOC(C)C(=O)NCc1cc2n(n1)CCCN(C1CCCCC1)C2 (stereo not drawn),14.8

# Reference: ChEMBL document CHEMBL4513216, “Probing the Open Global Health Chemical Diversity Library for Multistage-Active Starting Points for Next-Generation Antimalarials” (ACS Infect Dis, 2020)
